# According to PubChem BioAssay:
# “And” between values parts separate entries of the source, which are not always exact repeats. Identical values can stand only once. The source made the active and inactive calls.
# What was measured:
# [1] = A549 cell viability effects, profiling panel, calcein-AM fluorescence, 48 h, basal (AID 1162); conditions: higher = more signal
# [2] = adipocyte viability effects, profiling panel, cell-based, 3T3-L1 adipocytes, calcein-AM fluorescence, 48 h, basal (AID 1163); conditions: 3T3-L1 adipocytes viability, higher = more signal
# [3] = HepG2 cell viability effects, profiling panel, calcein-AM fluorescence, 48 h, basal (AID 1164); conditions: higher = more signal
# [4] = MM1S cell viability effects, profiling panel, calcein-AM fluorescence, 48 h, basal (AID 1165); conditions: higher = more signal;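 further: viability of MM1S multiple myeloma cells under basal unstimulated conditions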
# [5] = basal RPMI8226 viability, no added stimulus, profiling panel, cell-based, calcein-AM fluorescence, 48 h, PK04 Diversity Set (AID 1166); conditions: RPMI8226 myeloma viability, higher = more signal;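 further: cells grown under basal conditions without added stimulus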
# [6] = basal HepG2 mitochondrial membrane potential changes, profiling panel, cell-based, JC-1 fluorescence, 24 h, 100 nL compound (AID 1167); conditions: higher = more signal
# [7] = basal 3T3-L1 adipocyte mitochondrial potential changes, profiling panel, cell-based, JC-1 fluorescence, 3T3-L1 adipocytes, 24 h, 100 nL compound (AID 1168); conditions: JC-1 mitochondrial fluorescence, higher = more signal, called active from +8 up or from −8 down
# [8] = basal RPMI8226 mitochondrial membrane potential changes, profiling panel, cell-based, JC-1 fluorescence, 24 h, 100 nL compound (AID 1169); conditions: RPMI8226 myeloma, JC-1 mitochondrial potential fluorescence, higher = more signal
# [9] = basal MM1S mitochondrial membrane potential changes, profiling panel, cell-based, JC-1 fluorescence, 24 h, 100 nL compound (AID 1170); conditions: higher = more signal
# [10] = A549 lung cancer cell viability effects, profiling panel, resazurin fluorescence, 24 h, PK04 Diversity Set (AID 1171); conditions: higher = more signal, called active from +8 up or from −8 down
# Further: test concentration not given here.
Compound,z-score [1],z-score [2],z-score [3],z-score [4],z-score [5],z-score [6],z-score [7],z-score [8],z-score [9],z-score [10]
O=C1NC(=O)C2C1C=CC(C(O)c1ccc([N+](=O)[O-])cc1)N2Nc1ccc(Cl)cc1Cl (stereo not given),0.953 and 1.59,0.0938 and 0.263,0.949 and 1.79,-0.251 and 0.596,-0.194 and 0.932,-0.115 and -0.654,-0.833 (inactive) and -0.57 (inactive),-0.314 and -0.905,0.319 and 2.28,0.303 (inactive) and 0.766 (inactive)
COC(=O)C1=C(C)N(Cc2ccccc2)C2=C(C(=O)c3ccccc3)[C@H](c3ccccc3)[C@@](O)(C(=O)OC)C(=O)N2[C@@H]1c1ccccc1,0.369 and 0.44,-0.154 and -0.936,0.217 and 1.26,-0.317 and 0.332,-1.15 and 0.0491,1.33 and 2.03,-0.393 (inactive) and -1.16 (inactive),-0.639 and -0.349,0.573 and -0.514,1.39 (inactive) and -0.344 (inactive)
CO[C@@H]1COC(=O)CC=C[C@H](C)COC(=O)[C@H](C)NC(=O)CC=C[C@H]1C,0.158,0.31,0.46,0.122,0.353,1.04,0.214 (inactive),-0.0124,0.955,0.162 (inactive)
COC(=O)C1=C(C)N(Cc2ccccc2)[C@]23O[C@](C(=O)OC)(C(=O)N2[C@@H]1c1ccccc1)[C@H]1CCCC(=O)[C@H]13,0.144 and -0.51,0.474 and 0.827,-0.336 and -0.818,-3.25 and -1.15,-1.18 and -0.337,0.662 and 0.827,1.33 (inactive) and 0.966 (inactive),-0.736 and 0.0334,0.291 and -0.342,0.207 (inactive) and -0.277 (inactive)
CO[C@H]1COC(=O)CC=C[C@@H](C)COC(=O)[C@@H](OCc2ccccc2)C=C[C@@H]1C,0.497,0.146,0.835,0.301,0.608,0.952,-0.0508 (inactive),-0.442,-0.414,-0.34 (inactive)
C[C@@H](ON=C1[C@H]2CCn3c(=O)n(-c4ccccc4)c(=O)n3[C@H]2[C@H](O)[C@@H]2O[C@H]12)c1cn([C@H](CO)Cc2ccccc2)nn1,0.158,-0.002,0.567,-0.463,-0.259,-0.998,0.31 (inactive),-0.334,-0.00977,-0.847 (inactive)
C=C[C@H](C)[C@@H](O)c1ccc(OCCO)cc1,0.235 and -0.066,0.101 and -0.192,-0.211 and 0.619,0.529 and -0.301,-0.528 and 0.864,-0.368 and 0.814,0.428 (inactive) and 0.45 (inactive),-0.961 and 0.99,0.976 and -0.205,0.0233 (inactive) and -0.361 (inactive)
C=CCN(CCCC)C(=O)C1N(CCOCCO)C(=O)C2C(C(=O)O)C3C=CC21O3 (stereo not given),-0.397 and -0.276,0.28 and -0.404,-1.2 and -1.42,0.929 and 0.966,-0.234 and 0.295,-0.419 and -0.964,-0.309 (inactive) and -0.776 (inactive),0.563 and 0.0271,0.0912 and -0.0623,-0.169 (inactive) and -0.593 (inactive)
C=CCN(Cc1ccccc1)C(=O)C(c1cccs1)N(C(=O)/C=C\C(=O)O)c1ccc(CCO)cc1 (stereo not given),-0.636 and -0.0917,0.0605 and -0.16,0.391 and 0.373,1.49 and 1.81,0.586 and 0.894,1.26 and 0.706,0.645 (inactive) and 1.1 (inactive),0.648 and 0.272,-1.19 and -0.751,-0.29 (inactive) and -0.14 (inactive)
C=CCN(C(=O)C(c1cccs1)N(C(=O)/C=C\C(=O)O)c1ccc(CCO)cc1)C(C)(C)C (stereo not given),-0.392 and -0.51,-0.589 and -1.1,-0.0749 and -0.55,-1.18 and 0.821,0.3 and 0.317,-0.178 and -0.341,0.529 (inactive) and -0.179 (inactive),0.185 and 0.0345,0.75 and 0.721,-0.0762 (inactive) and -0.389 (inactive)
C[N+](C)(C)CCCCCCNC(=O)[C@@H]1C[C@@H]2C(=O)N[C@@H](CCCC[N+](C)(C)C)C(=O)N2[C@@H]1c1ccc(O)cc1,0.602 and 0.107,-0.266 and -0.25,0.284 and -0.812,0.814 and -0.514,-0.587 and 0.392,-0.367 and -1.19,0.608 (inactive) and 0.109 (inactive),-0.7 and 0.534,-0.778 and -0.749,0.527 (inactive) and 0.818 (inactive)
CCOC(=O)C[C@H]1[C@H](OC(=O)c2ccccc2-c2ccccc2)[C@@H](NC(=O)Cc2ccc(OC)cc2)c2cc(OCCCO)ccc2N1C(=O)c1ccc2ccccc2n1,0.637 and 1.07,1.49 and 0.317,0.633 and 0.244,0.218 and 0.868,-0.765 and -0.644,3.65 and 1.61,0.611 (inactive) and 0.669 (inactive),0.257 and -0.354,0.82 and 0.248,1.26 (inactive) and 0.555 (inactive)
CCC[C@@H]1C[C@@]1(CCC)[C@@H](NC(=O)c1ccc(-c2ccccc2)cc1)c1cccc(Cl)c1,-2.26 and 0.247,-0.882 and -0.867,-2.12 and 1.52,-2.16 and -0.143,-2.94 and -1.06,-0.93 and 2.74,-0.723 (inactive) and 0.883 (inactive),-0.256 and 0.137,-0.647 and -1.16,2.06 (inactive) and 0.608 (inactive)
CC(C)=NOC[C@@H](O)COCc1ccco1,0.991,-0.611,0.828,0.191,0.313,-0.0938,0.121 (inactive),0.602,-0.391,-0.736 (inactive)
C=CCN(Cc1ccccc1)C(=O)C1N(c2ccc(CCO)cc2)C(=O)C2C(C(=O)O)C3C=CC21O3 (stereo not given),0.14 and -0.777,0.103 and 0.408,-0.0042 and -0.474,0.298 and 1.04,-0.6 and -0.438,0.0701 and -0.213,0.543 (inactive) and 0.024 (inactive),-0.79 and 0.726,1.09 and 0.0787,-1.06 (inactive) and -0.459 (inactive)
CO[C@H]1COC(=O)[C@H](C)NC(=O)CC=C[C@@H](C)[C@H](OC)COC(=O)CC=C[C@@H]1C,1.51,0.459,0.235,0.0144,0.417,0.573,0.156 (inactive),0.56,1.04,0.74 (inactive)
COC(=O)C1=C(C)N(Cc2ccccc2)C2=C3C(=O)N(c4ccccc4)C(=O)[C@@H]3[C@@](O)(C(=O)OC)C(=O)N2[C@@H]1c1ccccc1,1.52 and 2.18,0.0671 and 1.01,0.286 and -0.126,-0.532 and 0.354,0.585 and 1.26,0.889 and 1.68,0.143 (inactive) and 1.26 (inactive),-0.87 and -0.111,0.702 and 0.136,0.497 (inactive) and 0.767 (inactive)
COC(=O)[C@H](C)NC(=O)CCC1CC(OC(=O)NCCc2ccc(F)cc2)CC2(CCCC(COC(=O)NCCCN3CCCC3=O)O2)O1 (stereo not given in full),-0.48,1.06,-1.32,-0.901,-1.78,-0.197,0.0783 (inactive),-0.405,0.0394,0.209 (inactive)
COC(=O)[C@@]1(Cc2ccccc2)[C@H]2c3cc(C(=O)N(C)C)n(C[C@H](O)CO)c3C[C@H]2CN1C(=O)c1ccccc1,-0.876 and -0.976,0.318 and -0.385,-0.76 and -1.07,0.112 and 0.416,-1.95 and 0.383,-1.04 and -0.162,-0.0997 (inactive) and -0.187 (inactive),-0.194 and -0.294,-0.609 and -0.129,-1.3 (inactive) and -0.848 (inactive)
